# Assay outcomes: PubChem BioAssay, National Center for Advancing Translational Sciences (NCATS)
# Most compounds without a hit are left out; they make up all but 5.5% or so of the library.
# RORgamma inh: blocks mouse ROR gamma transcriptional activity. Potency, µM (titrated, usually from 53.6 µM), for the others: at the highest dose activity change, negative = inhibition, hits mostly inhibitors. Drosophila S2 Gal4-RORgamma UAS-luciferase reporter, 20 h. 5.4% of 310,000 active. P51450. AID 2551; also: potency is read from the fitted curve at half-maximal effect; % is scaled to controls: 0 for no effect and ±100 for the full control effect; nearly all actives have a fitted effect of over 60% in size
# Target sequence (P51450 whole entry, looked up, the tested form may be a part): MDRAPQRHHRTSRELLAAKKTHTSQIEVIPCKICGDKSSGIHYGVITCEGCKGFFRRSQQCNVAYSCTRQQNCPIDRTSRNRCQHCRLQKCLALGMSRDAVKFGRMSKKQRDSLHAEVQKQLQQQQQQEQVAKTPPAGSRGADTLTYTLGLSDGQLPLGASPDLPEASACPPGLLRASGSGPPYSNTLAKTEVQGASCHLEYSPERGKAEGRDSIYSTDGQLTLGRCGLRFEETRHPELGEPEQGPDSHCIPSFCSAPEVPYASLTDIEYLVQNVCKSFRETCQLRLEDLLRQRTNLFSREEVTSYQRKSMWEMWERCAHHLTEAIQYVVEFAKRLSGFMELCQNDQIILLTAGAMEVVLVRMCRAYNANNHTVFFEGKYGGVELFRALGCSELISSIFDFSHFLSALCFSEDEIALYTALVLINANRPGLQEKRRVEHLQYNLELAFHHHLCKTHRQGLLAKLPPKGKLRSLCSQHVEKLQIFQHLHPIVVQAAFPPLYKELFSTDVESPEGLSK
#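 Drosophila Schneider cells stably carrying a metallothionein-driven Gal4 DBD–ROR gamma fusion and a UAS-Photinus luciferase reporter were exposed to compound for 1 hr, then induced with copper sulfate (700 uM final) for 20 hr at ambient temperature before luminescence reading.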
# MBNL1-CUG inh: MBNL1-poly(CUG) RNA binding inhibition; Potency, µM (top dose mostly 57.5 µM), for inactives: at the top dose activity change, negative = inhibition, most hits filed as inhibitors; AID 2675; Q9NR56; TR-FRET MBNL1-His/biotin-(CUG)12 binding, 665/545 ratio; 0.036% of 280,000 active; active = well fitted inhibition curve with a large enough effect in the signal ratio, with a control signal flat, not every such curve was filed as active; inconclusive = small, poorly fitted or top-dose-only effect, or effect the other way, or a change in a side signal; inactive = no such curve, though single readings can be large or run the other way; the % refers to the signal ratio; also: potency is read from the fitted curve at half-maximal effect; % is scaled to controls: 0 for no effect and ±100 for the full control effect
#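 Ratiometric TR-FRET (665 over 545 nm, excitation 340 nm) tracks disruption of MBNL1-His/biotin-(CUG)12 complex after 60 min at room temperature, with compounds at 92 nM to 58 uM final.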
# CBFb-RUNX1 inh: blocks binding between human CBF-beta and RUNX1. AlphaScreen CBFb-His/RUNX1-biotin binding, biochemical. Potency, µM (top dose mostly 59.8 µM), for the others: at the highest dose activity, negative = inhibition, usual class: inhibitors. 230,000 tested, under 10 active. AID 1477; also: % of control where 0% means no effect
#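 Proteins preincubated together for 20 min at RT before compound addition; 15 min later, nickel and streptavidin beads were added and left 90 min prior to AlphaScreen measurement.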
# CtBP-E1A inh: inhibitors of CtBP/E1A interaction | AID 651724 | activity change, % (test concentration not listed) | 0.49% of 340,000 active | AlphaScreen GST-E1A/His-CtBP binding, 1536-well; stronger effect = lower value; in the data active = activity change below about -65%; inconclusive = mostly about -30% to -63%; also: % is scaled to controls: 0 for no effect and ±100 for the full control effect
#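 GST-E1A and His-tagged CtBP (125 nM each as 5X stock) were preincubated with pin-transferred compound for 2 h at 37 °C in the dark, then glutathione donor and nickel acceptor beads were added for 1 h before AlphaScreen reading.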
# Six1-Eya2 inh: Six1/Eya2 interaction inhibition; Q15475+O00167; AlphaScreen GST-Six1/His-Eya2 binding, biochemical; stronger effect = lower value; activity change, % (test concentration not listed); 0.56% of 360,000 active; AID 651725; in the data active = activity change below about -65%; inconclusive = mostly about -30% to -63%; also: % is scaled to controls: 0 for no effect and ±100 for the full control effect
#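 GST-Six1 + His-Eya2 (5X stock: 250/500 nM); Tris pH 8.0, 300 mM NaCl, 0.05% BSA, 0.02% Tween 20; GSH donor/Ni acceptor beads; 1 h 37 °C dark; AlphaScreen readout.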
# VP16 counter: inhibits Gal4-VP16 luciferase reporter, ROR gamma counter-screen; AID 2546; 3.5% of 310,000 active; Potency, µM (top dose mostly 53.6 µM), inactives show at the top dose activity, negative = inhibition, most hits filed as inhibitors; Drosophila S2 Gal4-VP16 UAS-luciferase, luminescence, 20 h;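 also: Gal4-VP16 expression switched on by copper sulfate through the metallothionein promoter; potency is read from the fitted curve at half-maximal effect; % is scaled to controls: 0 for no effect and ±100 for the full control effect; nearly all actives have a fitted effect of over 50% in size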
# An asterisk follows results filed as active; ? = inconclusive; / = no result given; [ ] = dose if it differs, or a comment. Unless noted, calls follow the shape of the dose curve; as a rule, active = well fitted curve in the direction sought with a large enough effect; inconclusive = small, poorly fitted or top-dose-only effect, or another doubt; inactive = no such curve, though single readings can be large; an effect the other way counts as inactive or inconclusive.
SMILES,RORgamma inh,MBNL1-CUG inh,CBFb-RUNX1 inh,CtBP-E1A inh,Six1-Eya2 inh,VP16 counter
COc1cccc(/C=N/NC(=O)N/N=C/c2cccc(OC)c2O)c1O,-22.8%,?,/,?,?,3.6%
CC(=O)Nc1sc2c(c1C#N)CCCCC2,?,?,-19.9%,-10.6,-0.9,-10.2%
O=C(/C=C/Nc1ccc(Br)cc1F)c1ccccc1,3.98µM*,/,4.5%,11.9,1.4,5.62µM*
O=C(Nc1nc(-c2ccc(S(=O)(=O)N3CCCCCC3)cc2)cs1)c1cccs1,-10.1%,97.5%,4.6%,-70.0*,?,3.3%
CNC(=S)N1N=C(c2ccc(Br)cc2)CC1c1ccc(OC)cc1 (centres undefined),?,/,-2.8%,-1.1,-15.5,?
COc1ccc(CNC(=O)COC(=O)CN2C(=O)COc3ccccc32)cc1,/,/,/,12.1,11.5,/
COc1ccc(NC(=O)CN(C)C(=O)CCC2CCCC2)cc1,-4.2%,0.0%,/,2.1,4.1,-1.6%
Cn1sc(=O)n(Cc2ccccc2)c1=O,3.16µM*,/,9.0%,/,/,?
CCCNC(=O)CCC(=O)Nc1ncc(-c2ccc(C)cc2)n1C,3.55µM*,-5.7%,11.1%,10.3,0.4,5.62µM*
O=C(c1cccc(F)c1)N1CCC2(CC1)CCN(c1ncccn1)CC2,18.5%,/,/,/,/,-3.6%
O=C(Nc1ccc2c(c1)nc1n2CCN(Cc2ccccc2)C1)c1cccs1,6.2%,-0.2%,-6.2%,-87.2*,-79.6*,3.1%
O=c1c2ccccc2[nH]c(=S)n1CCCN1CCC(Cc2ccccc2)CC1,7.94µM*,-13.4%,/,/,-12.5,?
COc1ccccc1NC(=S)N1CCCC1,-0.1%,3.0%,8.1%,7.5,-0.1,-4.2%
CS(=O)(=O)N1CCC2(CC1)CN(Cc1ccc(C#N)cc1)C2,-0.6%,/,/,/,/,6.5%
CC1CN=C(c2cccn2Cc2ccc(F)cc2Cl)O1 (centres undefined),6.31µM*,2.2%,-0.4%,-3.4,-4.8,?
O=C(CSc1ccc(-c2ccccc2)nn1)NC1CCCCC1,1.7%,-0.1%,/,-10.5,-4.2,-2.4%
COc1ccc2nc(N=NC3=C(O)CC(C)(C)CC3=O)sc2c1,11.2µM*,?,/,-9.8,-15.2,?
O=C(Nc1ccc(C(=O)N2CCCC2)cc1)C1CCC1,/,/,/,12.2,4.7,/
CCOc1ccc2c(c1)c(N=Nc1cccc(C(=O)O)c1)c(O)n2C,?,/,7.2%,?,?,-4.7%
Cc1cn([C@H]2C[C@H](O)[C@@H](/C=C/C(=O)NCc3ccco3)O2)c(=O)[nH]c1=O,/,/,/,0.5,9.0,/
COc1ccc(C(CNC(=O)CCNS(=O)(=O)c2ccccc2C(F)(F)F)N2CCOCC2)cc1 (centres undefined),/,/,/,1.6,-2.7,/
Oc1c(Cl)cc(Cl)cc1Sc1cc(Cl)cc(Cl)c1O,?,-24.2%,-21.6%,/,/,12.6µM*
Cc1cc(C(=O)N/N=C/C(Cl)=C/c2ccccc2)c(C)o1,-10.5%,4.9%,-0.5%,-19.4,-8.1,12.6µM*
O=C(Nc1nnc(C2CC2)s1)C1CCCCN1S(=O)(=O)c1ccccc1 (centres undefined),-1.7%,0.6%,0.8%,0.6,6.0,1.8%
N#CC1=C(N)n2c(s/c(=C\c3ccco3)c2=O)=C(C#N)C1c1ccco1 (centres undefined),-20.7%,22.1%,/,?,-71.3*,-13.7%
C/C(=N\Nc1cc(-c2ccccc2)nc(-c2ccccc2)n1)c1ccc(O)c(C)c1,8.91µM*,20.7%,-5.0%,0.0,-10.5,12.6µM*
